Measured values from PubChem BioAssay (NCATS).
Results filed as inconclusive are left out. Activity calls are given as the source filed them. Unless noted, calls come from the whole dose curve; as a rule, active = well fitted curve in either direction with a large enough effect (not every such curve was filed as active); inconclusive = small, poorly fitted or top-dose-only effect, or another doubt; inactive = flat fitted curve, though single readings scatter.

Legend:
[1] = biological target: Lysosomal acid glucosylceramidase (Homo sapiens) (UniProt P04062); experiment: Glucocerebrosidase-p2 (AID 348; in the data active = potency below about 10 µM; note: potency is the fitted concentration of half-maximal effect); settings: purified GBA, blue fluorogenic substrate, 40 min
Sequence of Lysosomal acid glucosylceramidase (Homo sapiens) (P04062 whole entry, looked up): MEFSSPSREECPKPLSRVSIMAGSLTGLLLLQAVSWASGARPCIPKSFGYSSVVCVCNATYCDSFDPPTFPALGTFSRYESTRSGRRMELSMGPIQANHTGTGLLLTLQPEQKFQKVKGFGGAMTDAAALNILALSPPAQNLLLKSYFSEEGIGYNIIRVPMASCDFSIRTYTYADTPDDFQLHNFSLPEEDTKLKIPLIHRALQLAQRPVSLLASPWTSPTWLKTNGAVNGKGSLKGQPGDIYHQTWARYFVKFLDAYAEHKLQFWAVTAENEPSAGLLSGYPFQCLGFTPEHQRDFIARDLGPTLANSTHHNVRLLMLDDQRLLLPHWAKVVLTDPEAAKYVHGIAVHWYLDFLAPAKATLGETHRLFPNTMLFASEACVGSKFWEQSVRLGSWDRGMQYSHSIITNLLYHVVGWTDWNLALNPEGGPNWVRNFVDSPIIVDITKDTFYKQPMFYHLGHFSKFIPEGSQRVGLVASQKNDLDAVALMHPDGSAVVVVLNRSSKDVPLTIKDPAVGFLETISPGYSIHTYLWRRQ
Summary of the method: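 Normal human glucocerebrosidase (0.2 nM) with blue fluorogenic substrate (80 uM final) in citrate/phosphate pH 5.9 with 10mM sodium taurocholate, 0.01% tween-20; 40 min RT, NaOH/glycine stop; fluorescence Ex 365/Em 440; AC50 from a titration from 0.6 nM upwards.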

[2] = AP1 Signaling Pathway (AID 357); settings: ME-180 AP-1-bla reporter, EGF-induced, beta-lactamase ratio, 5 h; at 7.69 µM (top of the series) unless noted;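 note: ME-180 reporter cells stimulated with EGF at its EC50 level; % is set by controls: 0 for no effect and ±100 for the full control effect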
Summary of the method: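 A ratiometric CCF4 readout (405 nm excitation; 460 and 530 nm emission) quantified AP-1-driven beta-lactamase in ME-180 cells after 5 h with compound and EC50 EGF; AC50 values were derived for activators and inhibitors.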

[3] = biological target: Cytochrome P450 1A2 (Homo sapiens) (UniProt P05177); experiment: p450-cyp1a2 (AID 410; calls by dose curve; note: potency is the fitted concentration of half-maximal effect;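 for activity change, negative = inhibition: -100% = full effect of reference inhibitor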); settings: recombinant CYP1A2, luciferin-ME demethylation, luminescence; series mostly up to 57 µM
Sequence of Cytochrome P450 1A2 (Homo sapiens) (P05177 whole entry, looked up): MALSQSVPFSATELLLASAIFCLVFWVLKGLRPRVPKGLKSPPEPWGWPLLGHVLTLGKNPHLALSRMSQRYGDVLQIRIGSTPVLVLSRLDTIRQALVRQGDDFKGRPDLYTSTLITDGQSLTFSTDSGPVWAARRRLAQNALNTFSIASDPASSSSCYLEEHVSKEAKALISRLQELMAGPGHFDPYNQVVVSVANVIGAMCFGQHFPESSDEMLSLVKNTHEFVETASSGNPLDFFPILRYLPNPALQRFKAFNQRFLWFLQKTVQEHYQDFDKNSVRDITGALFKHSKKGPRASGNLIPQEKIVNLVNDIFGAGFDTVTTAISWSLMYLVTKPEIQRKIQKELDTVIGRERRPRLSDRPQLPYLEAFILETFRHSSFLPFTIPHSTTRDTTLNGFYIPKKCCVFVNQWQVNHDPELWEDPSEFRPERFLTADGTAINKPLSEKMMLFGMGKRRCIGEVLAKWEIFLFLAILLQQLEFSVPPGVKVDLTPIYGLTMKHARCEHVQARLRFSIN
Summary of the method: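 O-Demethylation of luciferin 6' methyl ether by human CYP1A2 is monitored as luciferase luminescence. Substrate sits at Km (100uM); enzyme is 20nM. Values are scaled to 57 uM furafylline as maximal inhibition.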

[4] = biological target: Glucocorticoid receptor (Homo sapiens) (UniProt P04150); experiment: GR-EFC Redistribution (AID 451; calls by dose curve; note: potency is the fitted concentration of half-maximal effect); settings: CHO-K1 GR-EFC translocation, beta-gal luminescence, 2 h
Sequence of Glucocorticoid receptor (Homo sapiens) (P04150 whole entry, looked up, the tested form may be a part): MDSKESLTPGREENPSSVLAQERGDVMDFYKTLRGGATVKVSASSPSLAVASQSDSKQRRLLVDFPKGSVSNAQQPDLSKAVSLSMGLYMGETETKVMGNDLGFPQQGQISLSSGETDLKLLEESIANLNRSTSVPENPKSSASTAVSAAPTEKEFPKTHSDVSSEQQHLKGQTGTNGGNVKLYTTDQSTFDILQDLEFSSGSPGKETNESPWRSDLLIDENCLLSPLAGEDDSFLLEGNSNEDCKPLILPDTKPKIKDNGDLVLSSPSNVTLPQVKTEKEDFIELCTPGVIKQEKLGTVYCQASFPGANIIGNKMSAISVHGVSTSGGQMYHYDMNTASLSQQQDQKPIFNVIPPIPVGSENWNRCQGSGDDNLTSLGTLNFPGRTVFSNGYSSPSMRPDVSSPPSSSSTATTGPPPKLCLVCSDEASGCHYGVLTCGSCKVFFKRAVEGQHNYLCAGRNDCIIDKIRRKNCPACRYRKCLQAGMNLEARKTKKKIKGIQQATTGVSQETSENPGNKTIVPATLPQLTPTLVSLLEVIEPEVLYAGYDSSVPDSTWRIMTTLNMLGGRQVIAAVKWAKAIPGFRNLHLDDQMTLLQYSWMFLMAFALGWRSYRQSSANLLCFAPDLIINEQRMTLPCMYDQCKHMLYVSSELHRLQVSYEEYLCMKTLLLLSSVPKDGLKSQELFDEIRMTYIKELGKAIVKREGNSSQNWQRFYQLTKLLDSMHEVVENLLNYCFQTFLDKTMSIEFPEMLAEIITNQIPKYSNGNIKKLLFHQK
Summary of the method: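 Translocation of GR-ED fusion to nuclear EA restores b-gal, read by luminescence after 1 h room-temperature detection. Engineered CHO-K1 biosensor cells, 1,000/well, exposed 2 h at 37 C to titrations up to 46 uM final.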

[5] = biological target: Mitogen-activated protein kinase 10 (Mus musculus) (UniProt Q61831); experiment: JNK3 AlphaScreen Assay (AID 530); settings: JNK3 lysate, c-Jun phosphorylation; series mostly up to 57.1 µM;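 note: kinase came from lysate of stimulated human HepG2 cells; signal reports phosphorylation of biotinylated GST-cJun 1-79 at Ser73 with 10 µM ATP; % is set by controls: 0 for no effect and ±100 for the full control effect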
Summary of the method: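 qHTS titrations with 15 min compound pre-incubation before adding ATP (10 uM final). Read-out: AlphaScreen of Ser73-phosphorylated biotin-GST-cJun using HepG2 lysate JNK3 activated by IL-1β and TNFα.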

[6] = biological target: 3',5'-cyclic-AMP phosphodiesterase 4B (Homo sapiens) (UniProt Q07343); experiment: qHTS Assay for Inhibitors of PDE-IV (AID 607; active = well fitted activation curve with a large enough effect in the main read-out, with a control signal flat, not every such curve was filed as active; note: % of control where 0% means no effect); settings: HEK293 ACTOne CNG channel cells, membrane potential fluorescence; series mostly up to 22.9 µM
Sequence of 3',5'-cyclic-AMP phosphodiesterase 4B (Homo sapiens) (Q07343 whole entry, looked up): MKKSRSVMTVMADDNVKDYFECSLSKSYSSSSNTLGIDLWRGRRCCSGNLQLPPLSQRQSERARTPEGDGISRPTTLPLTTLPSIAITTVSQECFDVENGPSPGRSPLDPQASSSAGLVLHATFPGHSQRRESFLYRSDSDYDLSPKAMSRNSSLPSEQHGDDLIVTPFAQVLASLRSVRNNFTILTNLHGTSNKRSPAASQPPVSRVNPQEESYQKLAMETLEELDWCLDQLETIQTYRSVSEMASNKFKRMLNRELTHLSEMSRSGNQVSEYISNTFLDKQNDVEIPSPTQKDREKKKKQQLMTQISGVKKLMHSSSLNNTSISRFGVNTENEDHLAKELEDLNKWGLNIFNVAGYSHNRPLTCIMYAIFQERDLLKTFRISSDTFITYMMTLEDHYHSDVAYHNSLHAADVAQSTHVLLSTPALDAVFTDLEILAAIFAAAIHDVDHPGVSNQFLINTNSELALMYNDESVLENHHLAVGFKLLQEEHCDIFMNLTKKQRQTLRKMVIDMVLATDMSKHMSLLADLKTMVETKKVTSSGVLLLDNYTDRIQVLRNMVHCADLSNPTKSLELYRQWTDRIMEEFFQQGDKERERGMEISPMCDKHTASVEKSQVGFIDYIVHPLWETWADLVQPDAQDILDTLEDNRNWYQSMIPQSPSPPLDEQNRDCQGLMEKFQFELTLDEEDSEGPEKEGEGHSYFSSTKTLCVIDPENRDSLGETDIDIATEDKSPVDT
Summary of the method: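 Live HEK293 cells with a modified cyclic nucleotide-gated (CNG) channel report intracellular cAMP via membrane-potential dye fluorescence (ex 535/em 590 nm). Endogenous PDE-IV was targeted. Compounds were tested at up to 22.9 uM final; RO 20-1724 100 uM served as control.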

[7] = biological target: Cytochrome P450 3A4 (Homo sapiens) (UniProt P08684); experiment: qHTS Assay for Inhibitors and Substrates of Cytochrome P450 3A4 (AID 884; active = well fitted curve in the direction sought with a large enough effect; an effect the other way counts as inactive or inconclusive; note: nearly all actives have a fitted effect of over 50% in size; note: potency is the fitted concentration of half-maximal effect); settings: recombinant CYP3A4, Luciferin-PPXE luminescence; series mostly up to 57.1 µM
Sequence of Cytochrome P450 3A4 (Homo sapiens) (P08684 whole entry, looked up): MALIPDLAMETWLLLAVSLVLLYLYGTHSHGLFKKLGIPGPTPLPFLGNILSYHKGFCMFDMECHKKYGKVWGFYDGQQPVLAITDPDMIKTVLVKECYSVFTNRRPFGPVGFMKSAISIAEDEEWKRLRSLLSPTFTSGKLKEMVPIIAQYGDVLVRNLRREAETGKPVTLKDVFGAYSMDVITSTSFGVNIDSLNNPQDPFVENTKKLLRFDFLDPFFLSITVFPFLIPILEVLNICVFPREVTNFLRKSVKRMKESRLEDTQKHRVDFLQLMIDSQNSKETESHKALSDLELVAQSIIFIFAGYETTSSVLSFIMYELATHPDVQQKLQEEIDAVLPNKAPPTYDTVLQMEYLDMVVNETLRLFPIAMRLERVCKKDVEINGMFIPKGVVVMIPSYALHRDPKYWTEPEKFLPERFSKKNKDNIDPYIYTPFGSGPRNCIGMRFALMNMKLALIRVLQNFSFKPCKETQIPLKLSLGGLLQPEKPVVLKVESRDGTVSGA
Summary of the method: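 Luminescent readout of luciferin produced by CYP3A4 (20 nM) dealkylation of Luciferin-PPXE, 25 uM (its KM). NADPH-driven reaction ran 60 min at RT after 10 min compound preincubation; data scaled to 57 uM ketoconazole as 100% inhibition.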

[8] = biological target: Cytochrome P450 2D6 (Homo sapiens) (UniProt P10635); experiment: qHTS Assay for Inhibitors and Substrates of Cytochrome P450 2D6 (AID 891; active = well fitted curve in the direction sought with a large enough effect; an effect the other way counts as inactive or inconclusive; note: potency is the fitted concentration of half-maximal effect; nearly all actives have a fitted effect of over 60% in size); settings: recombinant CYP2D6, luciferin-ME EGE luminescence; series mostly up to 57.1 µM
Sequence of Cytochrome P450 2D6 (Homo sapiens) (P10635 whole entry, looked up): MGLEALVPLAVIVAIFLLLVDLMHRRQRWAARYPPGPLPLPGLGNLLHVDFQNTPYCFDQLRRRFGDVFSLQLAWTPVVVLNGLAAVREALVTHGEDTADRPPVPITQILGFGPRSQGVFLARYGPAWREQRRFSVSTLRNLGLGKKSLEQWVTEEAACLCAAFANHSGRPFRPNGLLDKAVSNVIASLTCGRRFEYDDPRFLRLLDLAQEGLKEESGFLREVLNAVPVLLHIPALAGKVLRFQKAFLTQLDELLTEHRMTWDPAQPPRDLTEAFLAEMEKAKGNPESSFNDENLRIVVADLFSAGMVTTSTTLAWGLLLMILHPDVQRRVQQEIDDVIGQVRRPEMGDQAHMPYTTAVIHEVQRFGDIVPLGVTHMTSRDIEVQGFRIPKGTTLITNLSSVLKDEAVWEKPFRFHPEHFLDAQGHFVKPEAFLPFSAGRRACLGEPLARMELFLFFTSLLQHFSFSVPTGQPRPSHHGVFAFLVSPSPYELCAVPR
Summary of the method: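 Luminescent read-out of luciferin formed by 5 nM human CYP2D6 demethylating 30 uM Luciferin-ME EGE (Km level) over 60 min at room temperature after NADPH regeneration addition. Data normalized to full inhibition by 1.43 uM quinidine.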

[9] = qHTS Assay for Lipid Storage Modulators (AID 1519; calls by dose curve); settings: Drosophila S3 cells, BODIPY lipid droplet/cell ratio, laser cytometry, cells loaded with oleic acid; for activity change, negative = inhibition: at 57.5 µM (top of the series)
Summary of the method: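 Cells seeded at 5,000 per well were treated with compounds over a concentration series and loaded with oleic acid (400 uM, as added). Lipid droplet fluorescence (488 nm excitation, 500-530 nm channel) was read by laser-scanning cytometry and normalized to 20 uM Triacsin C.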

[10] = Stat Signaling Pathway (AID 446); settings: ME-180 SIE beta-lactamase reporter, IL-6 stimulated, 5 h; at 7.69 µM (top of the series) unless noted;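 note: ME-180 cervical cancer cells given 40 pM IL-6 alongside compound; SIE-controlled beta-lactamase reporter measured as 460/530 nm FRET emission ratio; % is set by controls: 0 for no effect and ±100 for the full control effect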
Summary of the method: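 Overnight-plated ME-180 cells bearing a STAT Inducible Element beta-lactamase reporter; 5 h co-exposure to compound and 40 pM IL-6; values normalized to 300 pM IL-6 and 125 nM JAK inhibitor controls.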

[11] = biological target: Cytochrome P450 3A4 (Homo sapiens) (UniProt P08684); experiment: qHTS Assay for Activators of Cytochrome P450 3A4 (AID 885; active = well fitted curve in the direction sought with a large enough effect; an effect the other way counts as inactive or inconclusive; note: nearly all actives have a fitted effect of over 65% in size); settings: recombinant CYP3A4, Luciferin-PPXE luminescence, 60 min; series mostly up to 57.1 µM
Summary of the method: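 Using 20nM recombinant human CYP3A4 in potassium phosphate (200mM), substrate Luciferin-PPXE at 25uM, luminescent luciferin detection followed a 60-min RT NADPH reaction; data scaled to 57 uM ketoconazole.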

[12] = NFAT Signaling Pathway (AID 444); settings: Jurkat NFAT-bla M1, carbachol, beta-lactamase ratio, 5 h; at 7.69 µM (top of the series) unless noted;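 note: carbachol stimulus at about its EC50 of 1 µM final; % is set by controls: 0 for no effect and ±100 for the full control effect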
Summary of the method: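 Read-out: CCF4 FRET ratio (460 nm/530 nm) after 1 h RT dye loading, used for %activity and AC50 from titration series. Cells: Jurkat NFAT-β-lactamase/M1 line, treated with compound plus 1 uM carbachol for 5 h, 37 °C.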

[13] = biological target: Glucocorticoid receptor (Homo sapiens) (UniProt P04150); experiment: GR-GFP Redistribution (AID 450;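 active = compounds whose dose series gives a full or clear partial fitted curve of increased nuclear translocation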; note: potency is the fitted concentration of half-maximal effect); settings: U2OS GR-GFP nuclear translocation, laser cytometry, 2 h
[14] = biological target: Cytochrome P450 2C19 (Homo sapiens) (UniProt P33261); experiment: qHTS Assay for Inhibitors and Substrates of Cytochrome P450 2C19 (AID 899; active = well fitted curve in the direction sought with a large enough effect; an effect the other way counts as inactive or inconclusive; note: potency is the fitted concentration of half-maximal effect; nearly all actives have a fitted effect of over 60% in size); settings: recombinant CYP2C19, luciferin-H EGE luminescence; series mostly up to 57.1 µM
Sequence of Cytochrome P450 2C19 (Homo sapiens) (P33261 whole entry, looked up): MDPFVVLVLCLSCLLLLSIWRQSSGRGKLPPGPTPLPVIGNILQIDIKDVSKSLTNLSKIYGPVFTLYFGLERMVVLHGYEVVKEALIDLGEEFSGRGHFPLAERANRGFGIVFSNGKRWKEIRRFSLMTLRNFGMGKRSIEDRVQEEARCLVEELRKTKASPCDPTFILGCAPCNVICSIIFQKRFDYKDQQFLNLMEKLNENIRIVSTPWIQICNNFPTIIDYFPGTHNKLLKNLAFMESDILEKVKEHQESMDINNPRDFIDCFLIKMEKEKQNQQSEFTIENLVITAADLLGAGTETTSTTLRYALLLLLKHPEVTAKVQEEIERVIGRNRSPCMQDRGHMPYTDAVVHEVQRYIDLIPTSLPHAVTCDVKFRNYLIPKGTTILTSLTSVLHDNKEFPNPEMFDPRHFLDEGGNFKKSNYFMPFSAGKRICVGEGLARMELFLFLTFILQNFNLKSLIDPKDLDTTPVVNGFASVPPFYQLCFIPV
Summary of the method: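 Luminescence readout of luciferin formed from 10uM Luciferin-H EGE (KM level) by 5 nM CYP2C19 in 50mM KPO4. 60 min NADPH-driven reaction at 37C after 10 min compound preincubation; data scaled to 57uM ketoconazole inhibition.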

[15] = Confirmation and Secondary Assay for Modulators of Hemoglobin Beta Chain Splicing at IVS2 654 locus (AID 910; active = well fitted curve in the direction sought with a large enough effect; an effect the other way counts as inactive or inconclusive;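 note: HeLa cells stably carrying EGFP split by mutant beta-globin IVS2-654 intron; per-well total GFP intensity by laser scanning cytometry after 2-day treatment; % of control where 0% means no effect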); settings: HeLa EGFP-654 splicing reporter, GFP fluorescence, 48 h; series mostly up to 38.3 µM
Summary of the method: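 Readout: per-well total peak green fluorescence (488 nm ex, 500–520 nm em) from objects 5–250 µm, reflecting correct splicing of an EGFP-654 reporter. Compounds were applied for 2 days at 37 °C to overnight-plated HeLa EGFP-654 cells; controls were DMSO and 500 nM IVS2-654 PNA.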

[16] = qHTS Assay for Identification of Small Molecule Agonists for Hypoxia Response Element Signaling Pathway (AID 914; active = well fitted activation curve with a large enough effect in the signal ratio, with a control signal flat, not every such curve was filed as active; the % refers to the signal ratio; note: % of control where 0% means no effect); settings: ME-180 (cervical carcinoma) HRE-bla reporter, beta-lactamase ratio, CoCl2, 17 h; activation: stronger effect = higher value
Summary of the method: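 qHTS titration; ME-180 HRE-bla cells; EC50 CoCl2 co-treatment, 17 h at 37 degrees Celsius; CCF4 dye, ex 405nm, em 460nm and 530nm; %Activity from ratio; AC50.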

[17] = Confirmation and Secondary Assay for Modulators of Hemoglobin Beta Chain Splicing at IVS2 705 locus (AID 930; active = well fitted curve in the direction sought with a large enough effect; an effect the other way counts as inactive or inconclusive;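 note: HeLa cells stably expressing the EGFP-705 splicing reporter; GFP fluorescence per well restored by corrected splicing of the IVS2-705 intron in EGFP; % of control where 0% means no effect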); settings: HeLa EGFP-705 splicing reporter, GFP fluorescence, 48 h; series mostly up to 38.3 µM
Summary of the method: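 Secondary splice-site specificity test uses HeLa expressing CMV-driven EGFP interrupted by IVS2-705; cells were treated 2 days at 37C with 500 nM antisense PNA as positive control.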

[18] = biological target: Ubiquitin carboxyl-terminal hydrolase 1 (Homo sapiens) (UniProt O94782); experiment: Inhibitors of USP1/UAF1: Pilot qHTS (AID 504865; active = well fitted curve in the direction sought with a large enough effect; an effect the other way counts as inactive or inconclusive; note: potency is the fitted concentration of half-maximal effect; nearly all actives have a fitted effect of over 35% in size); settings: purified USP1/UAF1, Ub-rhodamine cleavage fluorescence; series mostly up to 54.9 µM
Sequence of Ubiquitin carboxyl-terminal hydrolase 1 (Homo sapiens) (O94782 whole entry, looked up): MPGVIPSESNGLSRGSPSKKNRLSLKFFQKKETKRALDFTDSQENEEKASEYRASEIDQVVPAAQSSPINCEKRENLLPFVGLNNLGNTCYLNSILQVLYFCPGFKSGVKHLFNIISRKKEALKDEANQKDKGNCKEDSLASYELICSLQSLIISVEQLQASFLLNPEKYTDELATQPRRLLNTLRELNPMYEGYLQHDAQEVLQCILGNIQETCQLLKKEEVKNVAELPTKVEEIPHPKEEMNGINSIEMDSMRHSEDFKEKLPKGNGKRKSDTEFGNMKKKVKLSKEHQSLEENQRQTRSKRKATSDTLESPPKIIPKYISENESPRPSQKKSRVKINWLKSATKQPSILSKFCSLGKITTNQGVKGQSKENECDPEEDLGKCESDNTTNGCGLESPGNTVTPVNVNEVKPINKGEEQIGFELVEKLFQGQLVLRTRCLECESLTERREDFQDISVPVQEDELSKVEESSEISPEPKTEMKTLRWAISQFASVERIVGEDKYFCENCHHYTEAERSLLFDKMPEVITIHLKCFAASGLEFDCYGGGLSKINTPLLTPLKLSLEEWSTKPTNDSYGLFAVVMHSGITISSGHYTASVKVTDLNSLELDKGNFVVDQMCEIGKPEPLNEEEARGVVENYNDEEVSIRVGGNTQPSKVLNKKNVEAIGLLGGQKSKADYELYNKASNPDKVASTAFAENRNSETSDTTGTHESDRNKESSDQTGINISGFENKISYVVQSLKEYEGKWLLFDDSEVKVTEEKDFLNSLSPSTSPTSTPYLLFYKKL
Summary of the method: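 Enzyme-free wells gave the negative control, while test wells held 1nM USP1/UAF1 preincubated with compound for 15 min at room temperature. Ub-Rho at 150nM final started the reaction, and fluorescence at 480/540 nm was recorded kinetically.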

[19] = measured here: cell count channel max response
[20] = measured here: lipid channel max response

Row | SMILES | Potency [1] | activity change, negative = inhibition [2] | Potency [3] | Potency [4] | Potency [5] | Potency [6] | Potency [7] | Potency [8] | activity change, negative = inhibition [9] | max response [9, 19] | max response [9, 20] | activity, negative = inhibition [10] | Potency [11] | activity change, negative = inhibition [12] | Potency [13] | Potency [14] | Potency [15] | activation [16] | outcome [17] | Potency [18]
1 | c1ccc(C(c2ccccc2)N2CC3(CCNCC3)C2)cc1 | > 11.4 µM (inactive) | 14% (inactive) | 15.8 µM (active) | > 46 µM (inactive) | inactive | inactive | inactive | 2.51 µM (active) | 0.527% (inactive) | -0.423% | 0.5% | – | – | – | – | – | – | – | – | –
2 | N#Cc1ccc(CN2CCC3(CC2)CCN(S(=O)(=O)c2ccccc2)CC3)cc1 | > 11.4 µM (inactive) | -18.1% (inactive) | inactive | > 46 µM (inactive) | inactive | inactive | – | – | -0.545% (inactive) | 11.7% | 10.8% | 1.33% (inactive) | inactive | – | – | – | – | – | – | –
3 | N#CCCn1c(=O)c(-c2ccc(Cl)cc2)nc2cnc(Oc3cccc(Cl)c3)nc21 | > 11.4 µM (inactive) | 23.4% (inactive) | inactive | > 46 µM (inactive) | inactive | inactive | – | – | 4.13% (inactive) | 4.81% | 10.2% | – | – | 14.7% (inactive) | > 9.22 µM (inactive) | – | – | – | – | –
4 | CN1CC[C@@]2(CCCN(C(=O)c3cccn3C)C2)C1 | > 11.4 µM (inactive) | 0.737% (inactive) | inactive | > 46 µM (inactive) | inactive | inactive | – | – | 2.7% (inactive) | -0.284% | 4.15% | -1.28% (inactive) | inactive | 9.28% (inactive) | – | – | – | – | – | –
5 | COCC(=O)N1CCC2(CCN(Cc3ccncc3)CC2)CC1 | > 11.4 µM (inactive) | 5.27% (inactive) | 10 µM (active) | > 46 µM (inactive) | inactive | inactive | – | 6.31 µM (active) | 3.65% (inactive) | 13.5% | 19.1% | 1.05% (inactive) | inactive | -6.67% (inactive) | – | 0.0251 µM (active) | – | – | – | –
6 | COc1ccc(NC(=O)N2CCCC3(CCN(C(=O)c4cc(C(F)(F)F)cc(C(F)(F)F)c4)CC3)C2)cc1 | > 11.4 µM (inactive) | -9.5% (inactive) | inactive | > 46 µM (inactive) | inactive | inactive | – | – | 6.29% (inactive) | 9.63% | 18.5% | -15.1% (inactive) | inactive | 12.1% (inactive) | – | – | – | – | – | –
7 | COc1ccc2[nH]cc(CCNc3nc(-c4ccoc4)nc4ccccc34)c2c1 | 8.61 µM (active) | -4.09% (inactive) | 0.398 µM (active) | > 46 µM (inactive) | inactive | – | 3.16 µM (active) | – | 9.94% (inactive) | 6.9% | 18.2% | -9.95% (inactive) | – | – | > 46 µM (inactive) | 1.58 µM (active) | inactive | -13.1% (inactive) | inactive | –
8 | COc1ccc(Oc2ncc3nc(-c4cc(F)cc(F)c4)c(=O)n(C)c3n2)cc1 | > 11.4 µM (inactive) | 18.9% (inactive) | 3.16 µM (active) | > 46 µM (inactive) | inactive | – | 5.01 µM (active) | – | -5.54% (inactive) | 13.4% | -2.06% | – | – | -15.3% (inactive) | > 9.22 µM (inactive) | – | – | – | – | –
9 | COc1ccc(NC(=O)N2CC[C@@]3(CCCN(C(=O)c4cc(C(F)(F)F)cc(C(F)(F)F)c4)C3)C2)cc1 | > 11.4 µM (inactive) | -20.8% (inactive) | inactive | > 46 µM (inactive) | inactive | inactive | – | – | 6.21% (inactive) | 0.894% | 10.8% | -6.2% (inactive) | inactive | 12.7% (inactive) | – | – | – | – | – | –
10 | c1ccc2c(Nc3ccncc3)nc(-c3ccc4c(c3)OCO4)nc2c1 | 2.47 µM (active) | 4.72% (inactive) | 1.26 µM (active) | > 46 µM (inactive) | inactive | – | 0.501 µM (active) | – | -19.5% (inactive) | 5.68% | -11.9% | -10.5% (inactive) | inactive | – | > 46 µM (inactive) | 3.98 µM (active) | inactive | -1.29% (inactive) | inactive | 39.8 µM (active)
11 | COc1ccc(C(=O)N2CCC3(CCCN(C(=O)Nc4cccc(C#N)c4)C3)CC2)cc1 | > 11.4 µM (inactive) | -23.2% (inactive) | 15.8 µM (active) | > 46 µM (inactive) | inactive | – | 6.31 µM (active) | – | 3.86% (inactive) | 0.951% | 7.45% | 8.74% (inactive) | inactive | -8.43% (inactive) | – | – | – | – | – | –
